Among the data in the supplement of paper PMC13380429 are morphology score and SARS-CoV-2 infection rate values, retold here.

Assay [1] concerns Vero E6 infected with SARS-CoV-2. Briefly: morphology score (similarity to uninfected cells); higher = more like uninfected cells. To be noted: 24 h.
Assay [2] has the same test system. The experiment in a line: SARS-CoV-2 infection rate relative to infected DMSO; higher = more infection, active = 60 or less. To be noted: 24 h.

For the compound `CCCCc1ccc(C(N)=O)nc1` [bupicomide] (10 µM), the morphology score in assay [1] is -0.191. Also, in assay [2], the SARS-CoV-2 infection rate is 102% (inactive).

`CC(C)NC[C@@H](C(=O)N1CCN(c2ncnc3c2[C@H](C)C[C@H]3O)CC1)c1ccc(Cl)cc1` (10 µM) yielded a morphology score in assay [1] of 0.0963. In addition, the SARS-CoV-2 infection rate in assay [2] is 96% (inactive).

In assay [1], `O=C(CCc1ccc(O)cc1)c1c(O)cc(O)cc1O[C@@H]1O[C@H](CO)[C@@H](O)[C@H](O)[C@H]1O` [phlorizin] (10 µM) registered a morphology score of 0.166. Besides, the SARS-CoV-2 infection rate in assay [2] is 112% (inactive).

`O=C1CCCCCCCCCCCCCCO1` [oxacyclohexadecan-2-one] (10 µM) displayed a morphology score in assay [1] of -0.0503. For the same compound, in assay [2], the SARS-CoV-2 infection rate is 106% (inactive).

As for `Nc1ncnc2c1ncn2C1CCCO1` (centres undefined) (10 µM), the morphology score in assay [1] is 0.029. Also, the SARS-CoV-2 infection rate in assay [2] was 103% (inactive).

`O=C(O)Cc1cccc(OCCCN(Cc2cccc(C(F)(F)F)c2Cl)CC(c2ccccc2)c2ccccc2)c1` (10 µM): in assay [1], the morphology score was determined as 0.267. Moreover, in assay [2], the SARS-CoV-2 infection rate is 102% (inactive).

In assay [1], `CCCCCCc1ccc(O)cc1O` [hexylresorcinol] (10 µM) returned a morphology score of 0.199. The SARS-CoV-2 infection rate in assay [2] was 88% (inactive).
